Test results as given in ChEMBL document CHEMBL3988442, “University of Dundee, Small-Polar-MMV Screening Library” (2021).
In all, about 48,000 compounds went through this assay and about 13,000 (27%) showed an effect of 50% or more. The list shows a part of the results.

Each compound was assayed on Wolbachia pipientis (assay: Anti-Wolbachia Cell-Based Screen). Conditions: 5 µM.
Format: functional
Set-up: scale not given: in the data most compounds retested in dose-response had high values

First: Cc1cc(CNc2cc(Cl)ccc2OCCS(C)(=O)=O)no1
Second: CS(=O)(=O)c1nccn1Cc1ccc(Cl)cc1
The “Percent Effect” value of the first is higher: 12.16% for the first, -5.692% for the second.

Going from COCCN(Cc1ccsc1)C(=O)c1c(C)cc(C)[nH]c1=O to O=C(c1cccc(=O)[nH]1)N(Cc1ccsc1)CC1CCCO1 (centres undefined), the “Percent Effect” value falls from -10.51% to -26.62%.

Going from CC(C)N1[C@H](Cn2cncn2)C[C@@H]2CN(Cc3nccn3C)CC[C@@H]21.O=C(O)C(F)(F)F.O=C(O)C(F)(F)F.O=C(O)C(F)(F)F to CC(C)N1[C@H](CN2CCCC2)C[C@@H]2CN(Cc3ccoc3)CC[C@@H]21.O=C(O)C(F)(F)F.O=C(O)C(F)(F)F.O=C(O)C(F)(F)F, the “Percent Effect” value falls from 2.762% to -12.2%.

First: Cc1cc(C(=O)N2C[C@@H]3COC[C@]3(CN(C)C)C2)c(C)o1.O=C(O)C(F)(F)F
Second: CCOCC1CN(C(=O)c2cc(C)oc2C)Cc2c1cnn2C.O=C(O)C(F)(F)F (centres undefined)
The “Percent Effect” value of the first is lower: -9.437% for the first, 4.422% for the second.

Going from CS(=O)(=O)N1CC[C@H]2[C@H](C[C@@H](Cn3cncn3)N2CC2CC2)C1.O=C(O)C(F)(F)F to CC(=O)N1[C@H](Cn2cncn2)C[C@@H]2CN(S(C)(=O)=O)CC[C@@H]21, the “Percent Effect” value rises from -10.6% to -6.775%.

Compared with Cc1oncc1C(=O)N1C[C@H]2CCCC(N(C)Cc3cccs3)[C@H]2C1.O=C(O)C(F)(F)F (some centres undefined), Cc1oncc1C(=O)N1CC[C@H]2[C@H](C[C@@H](CN(C)C)N2CC2CC2)C1.O=C(O)C(F)(F)F.O=C(O)C(F)(F)F is higher in “Percent Effect” value: 13.96% for the first, 105.6% for the second.

Going from CC(C)C1CN(Cc2nccn2C)CCC(=O)N1CC1CC1 (centres undefined) to CN(C)C[C@@H]1C[C@@H]2CN(Cc3nccn3C)CC[C@@H]2N1CC1CC1, the “Percent Effect” value rises from -0.2084% to 107.7%.

Going from Cc1ccoc1C(=O)N1CC[C@H]2[C@H](C[C@@H](CN3CCCC3)N2C)C1.O=C(O)C(F)(F)F.O=C(O)C(F)(F)F to Cc1cc(C(=O)N2CC[C@H]3[C@H](C[C@@H](CN4CCCC4)N3C)C2)c(C)o1.O=C(O)C(F)(F)F.O=C(O)C(F)(F)F, the “Percent Effect” value rises from 96.15% to 132.6%.

Going from CN1[C@H](CN2CCCC2)C[C@@H]2CN(Cc3ccoc3)CC[C@@H]21.O=C(O)C(F)(F)F.O=C(O)C(F)(F)F.O=C(O)C(F)(F)F to CC1c2ncc(CN3CCN(C)CC3)n2CCN1Cc1ccccn1.O=C(O)C(F)(F)F.O=C(O)C(F)(F)F.O=C(O)C(F)(F)F.O=C(O)C(F)(F)F (centres undefined), the “Percent Effect” value rises from 3.946% to 110.4%.

Going from CN(C)C(=O)N1CCN(Cc2nc3ccccc3[nH]2)[C@H]2CS(=O)(=O)C[C@H]21 to CN(C)CC1(O)CCCN(C(=O)Cn2nc3ccccc3n2)CC1 (centres undefined), the “Percent Effect” value falls from -17.35% to -26.73%.

Going from CC(C)c1nc(CN2CCCCC2)cs1 to CCCNC(=O)CN1CCN(Cc2csc(C(C)(C)C)n2)CC1, the “Percent Effect” value falls from -7.213% to -11.65%.

Going from CC1(C)CN(C(=O)c2ncc(F)cc2F)CCC1(O)CN1CCOCC1 (centres undefined) to CCc1ccc(C(=O)N2CCC(O)(CN3CCOCC3)C(C)(C)C2)[nH]1 (centres undefined), the “Percent Effect” value falls from -6.83% to -6.859%.

Compared with COCCCN1CC2(CCN(C(=O)Cc3csc(C)n3)CC2)CC1=O, COCCCN1CC2(CCN(C(=O)c3ccc(=O)n(C)c3)CC2)CC1=O is higher in “Percent Effect” value: -10.63% for the first, 118.9% for the second.

Going from CN1CC2(CCN(C(=O)c3ccc4nonc4c3)CC2)CC1=O to CN1CC2(CCN(C(=O)c3ccc4nccnc4c3)CC2)CC1=O, the “Percent Effect” value rises from -11.27% to -6.042%.

Compared with CN1CC2(CCN(C(=O)c3ccc(=O)n(C)c3)CC2)CC1=O, COc1cccc(N2CCN(C(=O)c3ccc(=O)n(C)c3)CC2)c1 is lower in “Percent Effect” value: 119.6% for the first, -5.711% for the second.

First: COCCCN1CC2(CCN(Cc3ncc[nH]3)CC2)CC1=O
Second: COCCCN1CC2(CCN(C(=O)c3ncc(F)cc3F)CC2)CC1=O
The “Percent Effect” value of the first is lower: 10.5% for the first, 74.04% for the second.

Going from Cc1nnc(CN(C)C2CCN(c3cccc(-c4cscn4)c3)CC2)o1 to Cn1ccnc1CN1CCCCC1c1nc(-c2ccccc2)no1 (centres undefined), the “Percent Effect” value rises from -15.24% to 18.03%.

Going from CCC(C(=O)NC)N(c1cccc(C)c1)S(C)(=O)=O (centres undefined) to CSc1cccc(CN(C)C(=O)Nc2nc(C)n(C)n2)c1, the “Percent Effect” value falls from 11.36% to 2.052%.

Compared with CCCN(CC1COc2ccccc2O1)C(=O)c1ncoc1CC (centres undefined), CCCN(CC1COc2ccccc2O1)C(=O)CCN1C(=O)CCC1=O (centres undefined) is higher in “Percent Effect” value: -65.56% for the first, 23.62% for the second.

First: Cc1ncsc1CN1C[C@@H](OCC2CC2)[C@H]2OCCC[C@H]21
Second: CN(CC1CC1)C(=O)CN1CCCC1c1cnn(C)c1 (centres undefined)
The “Percent Effect” value of the first is higher: -10.25% for the first, -56.85% for the second.

Going from Cc1ccsc1C(=O)Nc1cc(Br)c(=O)n(C)c1 to CN1CCc2ccc(NCc3cccs3)cc2C1=O, the “Percent Effect” value rises from -6.468% to -3.883%.

Compared with N#CCCN(CCC#N)C(=O)c1ccc(OCC2CC2)cc1, N#CCCN(Cc1ccco1)C(=O)c1ccc(OCC2CC2)cc1 is higher in “Percent Effect” value: 8.167% for the first, 40.98% for the second.

Compared with N#CCCN(CC1CCCO1)C(=O)c1ccsc1 (centres undefined), N#CCCN(CC1CCCO1)C(=O)c1ccc(C#N)cc1 (centres undefined) is higher in “Percent Effect” value: 115.2% for the first, 122.3% for the second.

Compared with O=C(c1cnc(O)cn1)N(Cc1ccsc1)CC1CCCO1 (centres undefined), CN(C)C(=O)c1cn[nH]c1C1CCCN1Cc1c[nH]cn1 (centres undefined) is higher in “Percent Effect” value: -2.864% for the first, 119.4% for the second.

Compared with CCn1/c(=N/C(=O)CSCC(=O)Nc2nccs2)sc2ccccc21, Cc1cnn(CCC(=O)NS(=O)(=O)N2CCc3ccccc32)c1 is lower in “Percent Effect” value: 6.405% for the first, 5.056% for the second.

Compared with CN(C)C(=O)CN1C[C@@H]2CC[C@H](C1)N(C(=O)CCCn1cncn1)C2, CN1CCN(C(=O)N2C[C@H]3CC[C@@H]2CN(Cc2ccccc2)C3)CC1 is lower in “Percent Effect” value: 9.651% for the first, -20.32% for the second.

Going from O=C1CCC(C(=O)N2CCC(Cn3cc(C4CCCC4)nn3)CC2)=NN1 to Cc1ccc(C(=O)N2CCC(n3cc(CN)nn3)CC2)cc1F, the “Percent Effect” value rises from -1.401% to 8.756%.

First: Cc1noc(C)c1CN1CCCC(CN(C(=O)OC(C)(C)C)C(C)C)C1 (centres undefined)
Second: Cc1nn(C)c2ncnc(N(C)CC3CCN(CC(C)C)C3)c12 (centres undefined)
The “Percent Effect” value of the first is higher: -2.017% for the first, -20.38% for the second.

Going from NCC(=O)N1CCCC(O)(CN2CCN(c3ccccc3)CC2)CC1 (centres undefined) to O=C(C1CC1)N1CCC(O)(CN2CCN(c3ccccc3)CC2)C1 (centres undefined), the “Percent Effect” value falls from 149.6% to 101.1%.

First: Cc1ccc(CN2CC3(CCN(C(=O)C4CC4)CC3)CC2C(=O)O)o1 (centres undefined)
Second: NC(=O)CN1CCCC(C(=O)N2CCC(O)(Cc3ccccc3)CC2)C1 (centres undefined)
The “Percent Effect” value of the first is lower: -15.03% for the first, 12.2% for the second.

Compared with COCC(=O)N1CC2(CCN(c3ccccc3)C2)C1, COCC(=O)N1CCCC2(CCN(c3ccccc3)C2=O)C1 (centres undefined) is lower in “Percent Effect” value: 10.91% for the first, -10.31% for the second.

First: COCC(=O)N1CCC(O)(CN2CCN(c3ccccc3)CC2)C1 (centres undefined)
Second: O=C(CC1CC1)N1CCC(O)(CN2CCN(c3ccccc3)CC2)C1 (centres undefined)
The “Percent Effect” value of the first is lower: 93.8% for the first, 113.7% for the second.

Going from O=C(Cn1nc2ccccc2n1)N1CCCC(O)(CN2CCCC2)C1 (centres undefined) to O=C(c1n[nH]c(=O)c2ccccc12)N1CCC(O)(CN2CCOCC2)C1 (centres undefined), the “Percent Effect” value rises from -26.39% to 88.42%.

Compared with O=C(CC1CC1)N1CCC2(CC(=O)N(c3cccc(F)c3)C2)C1 (centres undefined), Cc1cccc(CN2CCCC(O)(CNCCN3CCCCC3)C2=O)c1 (centres undefined) is lower in “Percent Effect” value: -13.04% for the first, -21.92% for the second.

Compared with Cc1nc(-c2cc(C(=O)NCC(C)(C)CO)c3ccccn23)cs1, Cc1nc(CN2CCCC2c2[nH]ncc2C(=O)N(C)C)cs1 (centres undefined) is higher in “Percent Effect” value: -18.5% for the first, 135.6% for the second.

Compared with COc1cc(NC(=O)NC(C2CC2)C2CC2)ccc1N1CCOC1=O, O=C(NC1CC(=O)N(C2Cc3ccccc3C2)C1)c1ccoc1 (centres undefined) is higher in “Percent Effect” value: -4.711% for the first, -3.995% for the second.

Compared with CCC(=O)NCc1cc(Br)ccc1OC(F)F, CC(Oc1ccccc1C(F)(F)F)C(=O)NCCNC(=O)C1CC1 (centres undefined) is lower in “Percent Effect” value: -1.176% for the first, -69.67% for the second.

Compared with O=C(CNC1CCc2ncnn2C1)N(Cc1cccs1)C1CC1 (centres undefined), CC(=O)Nc1nc(CN2CCCC2c2cnn(C)c2)cs1 (centres undefined) is lower in “Percent Effect” value: 0.7257% for the first, -2.623% for the second.

Compared with O=C(NCCN1CCOCC1)c1n[nH]c(=O)c2ccccc12, Cc1nn(C)c(N2CCOCC2)c1CNC1CCc2ccccc2C1 (centres undefined) is lower in “Percent Effect” value: 6.871% for the first, -5.455% for the second.

Going from COc1cccc(NC(=O)NCC(C)(O)CCSC)c1OC (centres undefined) to CC(C)NC(=O)[C@@H]1C[C@@H](N)CN1C(=O)CCSCc1ccccc1, the “Percent Effect” value falls from -0.9088% to -10.01%.

Compared with CNc1cncc(C2CCCN2Cc2c[nH]cn2)n1 (centres undefined), Fc1ccc2[nH]c(C3CCCN3Cc3c[nH]cn3)nc2c1 (centres undefined) is lower in “Percent Effect” value: -2.81% for the first, -35.05% for the second.

First: CN(C(=O)CN1CCCC1c1cnn(C)c1)C(C)(C)C#N (centres undefined)
Second: CN(C)C(=O)c1cn[nH]c1C1CCCN1Cc1cncn1C (centres undefined)
The “Percent Effect” value of the first is lower: 6.976% for the first, 96.91% for the second.

Compared with CN(C)C(=O)c1cn[nH]c1C1CCCN1Cc1nccn1C.O=CO (centres undefined), CC(=O)NCCNC(=O)CN1CCN(Cc2nccn2C)C(C)C1 (centres undefined) is lower in “Percent Effect” value: 83.24% for the first, 1.772% for the second.

First: Cc1ccc2nc(C3CCCN3Cc3csc(C)n3)[nH]c2c1 (centres undefined)
Second: CC1c2ncc(Cn3cccn3)n2CCN1Cc1ccc(F)cc1.O=C(O)C(F)(F)F (centres undefined)
The “Percent Effect” value of the first is lower: 2.616% for the first, 95.73% for the second.

Going from O=C(NC[C@H]1OC[C@@H](NC2COC2)[C@@H]1O)Nc1ccccc1 to CCOCc1cnc2n1CCN(C(=O)Cc1ccccn1)C2C.O=C(O)C(F)(F)F (centres undefined), the “Percent Effect” value falls from 4.366% to -0.9872%.

Going from CC1c2ncc(COCC3CCOCC3)n2CCN1Cc1cccnc1.O=C(O)C(F)(F)F.O=C(O)C(F)(F)F (centres undefined) to CC1c2ncc(Cn3cccn3)n2CCN1Cc1cccnc1.O=C(O)C(F)(F)F.O=C(O)C(F)(F)F (centres undefined), the “Percent Effect” value rises from -7.39% to 97.64%.

Compared with CC1c2ncc(Cn3cccn3)n2CCN1Cc1ccccn1.O=C(O)C(F)(F)F.O=C(O)C(F)(F)F (centres undefined), CC1c2ncc(COCc3ccccn3)n2CCN1C1CCCC1.O=C(O)C(F)(F)F.O=C(O)C(F)(F)F (centres undefined) is lower in “Percent Effect” value: 102.5% for the first, 16.64% for the second.
